Rows were chosen to be rich in hits. Some 1.5% of all compounds tested hit in one or more screens of this group.
TrxR1 substrate = rat thioredoxin reductase 1 substrate activity; Potency, µM (highest dose often 114 µM), for inactives: at the highest dose activity change, negative = substrate turnover; purified TrxR1 substrate turnover, NADPH consumption readout; 0.01% of 390,000 active; AID 588456; further: potency means the concentration at half of the fitted maximal effect; nearly all actives have a fitted effect of over 50% in size
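Rat TrxR1, dispensed at 90 nM, was prereduced with 400 uM NADPH (final) for 5 min at ~22 deg C, then incubated with compound 15 min before 400 uM selenite. A first-read NADPH fluorescence drop versus no-compound background flagged substrates.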
Eya2 inh = Eya2 (human) phosphatase inhibition; O00167; recombinant Eya2, OMFP fluorescence dephosphorylation (OMFP is methylfluorescein phosphate); Potency, µM (top dose mostly 76.9 µM), without a hit: top-dose activity, negative = inhibition, most hits filed as inhibitors; 0.006% of 330,000 active; further: potency means the concentration at half of the fitted maximal effect
Target sequence (O00167 whole entry, looked up): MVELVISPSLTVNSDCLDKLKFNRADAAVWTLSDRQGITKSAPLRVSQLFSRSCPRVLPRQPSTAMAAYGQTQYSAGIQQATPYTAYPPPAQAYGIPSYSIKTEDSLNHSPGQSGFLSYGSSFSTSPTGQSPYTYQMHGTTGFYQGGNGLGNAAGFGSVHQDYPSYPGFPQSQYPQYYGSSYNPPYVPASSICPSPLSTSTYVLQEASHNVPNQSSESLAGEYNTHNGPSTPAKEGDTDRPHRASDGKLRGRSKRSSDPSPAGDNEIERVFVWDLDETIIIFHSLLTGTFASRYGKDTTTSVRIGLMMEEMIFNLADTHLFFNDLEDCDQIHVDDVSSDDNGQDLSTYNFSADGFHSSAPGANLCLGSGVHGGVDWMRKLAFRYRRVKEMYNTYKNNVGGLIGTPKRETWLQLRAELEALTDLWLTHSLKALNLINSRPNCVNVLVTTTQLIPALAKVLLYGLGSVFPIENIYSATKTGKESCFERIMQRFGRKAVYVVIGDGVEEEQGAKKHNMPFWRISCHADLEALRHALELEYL
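Eya2 protein (added as 0.2 uM solution) was preincubated with compound for 10 min at ambient temperature in 50 mM HEPES pH 7.5, 50 mM NaCl, 5 uM MgCl2, 0.05% BSA, 1 mM DTT. OMFP (added at 50 uM) then reacted 10 min; fluorescence read at 485/525 nm.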
GALK inh = inhibitors of human galactokinase. Potency, µM (doses to about 57.5 µM), for the others: at the top dose activity change, negative = inhibition, actives largely listed as inhibitors. 0.007% of 270,000 active. AID 1868. Purified GALK, Kinase-Glo residual ATP luminescence; further: potency means the concentration at half of the fitted maximal effect
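Human GALK (5 nM) with 35 uM ATP and 100 uM galactose in 20 mM HEPES pH 8.0, 5 mM MgCl2, 60 mM NaCl, 1 mM DTT, 0.01% BSA. After 1 h at room temperature, leftover ATP was read by Kinase-Glo Plus luminescence.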
Six1-Eya2 blk = inhibitors of human Six1/Eya2 interaction; activity change, % (test concentration not listed); AlphaScreen GST-Six1/His-Eya2 binding, biochemical; stronger effect = lower value; Q15475+O00167; 0.56% of 360,000 active; in the data active means activity change below about -65%; inconclusive means mostly about -30% to -63%
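AlphaScreen luminescence read after one hour at 37 °C in darkness. Pin-transferred compounds met GST-Six1 and His-Eya2 protein (5X stock 250 nM/500 nM) plus glutathione donor and Ni-chelate acceptor beads (5X, 50 ug/mL).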
TrxR1 inh = rat TrxR1 inhibition; recombinant rTrxR1, NADPH fluorescence consumption, selenite substrate; AID 588453; Potency, µM (series often up to 114 µM), for the others: at the top dose activity change, negative = inhibition, usual class: inhibitors; 1% of 390,000 active; further: potency means the concentration at half of the fitted maximal effect; nearly all actives have a fitted effect of over 65% in size
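Rat TrxR1 (90 nM in the dispensed reagent) was pre-reduced with 400 uM NADPH for 5 min at room temperature, then incubated with compound for 15 min. After 400 uM selenite was added, NADPH fluorescence (Ex 340/Em 450 nm) was followed for 8 min.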
CtBP-E1A blk = blocks the CtBP interaction with E1A; 0.49% of 340,000 active; activity change, % (concentration not given with the values); AlphaScreen GST-E1A/His-CtBP binding, 1536-well; stronger effect = lower value; in the data active means activity change below about -65%; inconclusive means mostly about -30% to -63%
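GST-E1A and His-tagged CtBP (125 nM each as 5X stock) were preincubated with pin-transferred compound for 2 h at 37 °C in the dark, then glutathione donor and nickel acceptor beads were added for 1 h before AlphaScreen reading.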
The depositor's hits bear a star; ? = inconclusive; / = not tested or not shown; [ ] = another dose, or the depositor's remark. Unless noted, the call rests on the fitted dose curve; in most records, active means well fitted curve in the direction sought with a large enough effect; inconclusive means small, poorly fitted or top-dose-only effect, or another doubt; inactive means no such curve, though single readings can be large; an effect the other way counts as inactive or inconclusive. On the % scale 0 is the no-effect control and ±100 the full control effect.

SMILES	TrxR1 substrate	Eya2 inh	GALK inh	Six1-Eya2 blk	TrxR1 inh	CtBP-E1A blk
CCCCOC(=O)/C(C#N)=C/c1ccc(-c2ccc(Br)cc2)o1	-3.1%	/	/	/	2.9%	/
Cn1c(C(=O)OCC(=O)NCc2ccco2)cc2sccc21	2.4%	-4.3%	5.3%	-9.0	25.1µM*	-3.6
CCC(=O)NC(c1ccc(OC)cc1)c1cc(Cl)c2cccnc2c1O (stereo not given)	-3.9%	-4.3%	-0.6%	?	0.4%	?
CCn1c2ccccc2c2cc(NC(=O)c3ccc(Br)o3)ccc21	8.0%[57.1 µM]	14.8%	-0.1%	-21.2	17.8µM*	-11.7
O=[N+]([O-])C(=C1SCCS1)C(=C(Cl)Cl)N1CCCCC1	-0.3%[57.1 µM]	-1.1%	-0.6%	?	2.2%[57.1 µM]	?
CC(C)Oc1cccc(C(=O)NC(=S)Nc2cccnc2)c1	-0.5%	2.4%	0.9%	-19.6	22.4µM*	-0.7
NC(Cc1ccc(F)cc1)c1csc(Nc2ccc(C(F)(F)F)cn2)n1 (stereo not given)	/	/	/	-5.1	/	-6.5
COc1cccc(CN(C(=O)/C=C/c2ccco2)C2CCS(=O)(=O)C2)c1 (stereo not given)	1.6%	1.8%	-5.2%	-6.6	12.6µM*	11.3
COc1ccc2[nH]c3c(N4CCN(Cc5ccc6c(c5)OCO6)CC4)ncnc3c2c1	48.0%	-1.9%	1.6%	-65.1*	-10.9%	?
O=C1CC(c2ccccc2)Sc2nc3ccccc3n21 (stereo not given)	-13.6%[57.1 µM]	13.7%	11.3%	15.9	27.1%[57.1 µM]	0.0
Cc1cc(O)c(C(c2ccccc2)N2CCN(c3ccc(F)cc3)CC2)c(=O)n1Cc1ccco1 (stereo not given)	-1.7%[57.1 µM]	/	/	/	10µM*	/
Cc1cc(C(F)(F)F)n2nc(-c3ccc(Br)cc3)cc2n1	8.7%	/	/	/	20.1%	/
CCc1ccc(-c2nc3c(=O)n(C)c(=O)nc-3n(CC)n2)cc1	35.5µM*	/	/	/	-16.3%	/
COc1cc(NC(=O)c2cccs2)c(OC)cc1NC(=O)CCC(=O)Nc1cccc2ncccc12	-3.8%	-16.5%	1.1%	-81.5*	9.6%	-87.5*
COc1ccc(CNc2nc(-c3ccco3)nn2C(=O)c2ccccc2Cl)cc1	-1.0%	/	/	/	8.9%	/
O=C(NNC(=O)c1c(O)c2ccccc2[nH]c1=O)c1ccccc1Br	3.8%[57.1 µM]	9.6%	15.9%	-74.8*	13.7%[57.1 µM]	?
COc1ccc(N2Cc3cccc(C(=O)Nc4ccc(Cl)cc4)c3C2=O)cc1	3.6%	/	/	/	15.0%	/
CCOC(=O)C1=C(Cc2ccc(Cl)cc2)C(=O)c2ccccc2C1=O	5.9%	-13.8%	-0.4%	-15.3	10µM*	-8.8
COc1ccc(Cn2c(=O)c3oc4ccccc4c3n(Cc3ccc(F)cc3)c2=O)cc1	-2.0%	/	/	/	2.9%	/
CCOc1ccc(NC(=O)c2nc(S(=O)(=O)Cc3ccccc3)ncc2Cl)cc1	-3.1%	/	/	/	2.24µM*	/
O=C(Nc1ccc(S(=O)(=O)N2CCCC2)cc1)c1cccs1	-14.2%[57.1 µM]	-9.5%	1.6%	25.0	23.7%[57.1 µM]	13.7
COCC(=O)N/N=C/c1c(C)[nH]n(-c2ccccc2)c1=O	4.7%[57.1 µM]	-1.6%	0.2%	-76.8*	13.7%[57.1 µM]	-89.8*
CCN(CC)c1ccc(C2Nc3cccc4cccc(c34)N2)cc1	0.2%	-21.0%	6.1%	-11.1	1.5%	3.8

Screens: PubChem, National Center for Advancing Translational Sciences (NCATS)
